Reference: PubChem BioAssay (NCI)
This is part of a sample that, as a whole, favours compounds with a hit. Of some 83,000 tested, about 20% had one in any assay.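 Treatment: one concentration, 48 hours, 96-well format. Scoring: percent growth, with anything below 10 considered active.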 Activity calls are given as the source filed them.

The molecules below were run on MDA-MB-468 breast (assay: NCI-60 one-dose screen, 48 h (100 = growth as untreated, 0 = no growth, -100 = all killed)). Conditions: 10 µM unless noted.

Row | Compound | growth
1 | O=C(Nc1ccc(Oc2ccc(F)cc2)c(Cl)c1)c1cccnn1 | 39.3% (inactive)
2 | CCOC(=O)c1ccc2nc(-c3c(C)nn(-c4ccccc4)c3N3CCOCC3)[nH]c2c1 | 105% (inactive)
3 | COC(=O)c1c(-c2ccccc2)csc1NC(=O)c1c(-c2ccccc2)noc1C | 63.6% (inactive)
4 | CC1CCN(CCOc2ccc(CNc3ccc4nc(CCC5CCCCC5)[nH]c4c3)cc2)CC1 | 14.2% (inactive)
5 | COc1cc(/C=C/C(=O)c2c(-c3ccc(Cl)cc3)nc3sc(C)nn23)cc(OC)c1OC | 65.7% (inactive)
6 | Nc1ccc(-c2nc3ccc4[nH]ncc4c3c3c2CCCC3)cc1F | 7.24% (active)
7 | CCOC(=O)c1[nH]c(C)c(C(C)=O)c1C | 87.2% (inactive)
8 | OCCCCCCNc1ncnc2cc(Cl)ccc12 | 74.1% (inactive)
9 | Cc1cc(C)c2nc3nc(C)cc(C)c3c(N)c2c1 | 48.4% (inactive)
10 | CC(=O)/C(=C/c1ccc([N+](=O)[O-])cc1)C(=O)c1ccccc1 | 114% (inactive)
11 | COc1cc(O)c2c(=O)c3c(CC=C(C)C)cc(OC)c(O)c3oc2c1 | 64.6% (inactive)
12 | O=C(Nc1cccc(Cl)c1)Nc1nccs1 | -0.235% (active)
13 | O=C1c2cccc3c([N+](=O)[O-])ccc(c23)C(=O)N1CCCCl | -62.2% [100 µM] (active)
14 | CCCC(=O)CC(=O)c1ccccc1 | 97.5% (inactive)
15 | Cc1ccc(NC(=O)c2nc(S(C)=O)oc2-c2ccc(F)cc2)cc1Nc1nccc(-c2cccnc2)n1 (stereo not given) | 10.6% (inactive)
16 | CCCCCCNC(=O)Oc1ccc(/C(=C(\C)c2ccc(Cl)cc2)c2ccc(OCCN3CCCCC3)cc2)cc1 | 25.1% (inactive)
17 | CCSc1oc(-c2ccccc2)nc1[P+](c1ccccc1)(c1ccccc1)c1ccccc1 | -37.6% (active)
18 | COc1cc(OC)cc(C2=C3CC[C@@H]4[C@H](CC[C@]5(C)C(=O)CC[C@@H]45)C3=CC3C(O)c4cccnc4N4C(=O)COC234)c1 (stereo not given in full) | 105% (inactive)
19 | COc1ccc(CN2C(=O)/C(=C\c3cc(OC)c(OC)c(OC)c3)c3ccccc32)cc1 | 5.64% (active)
20 | C/C(=C\c1ccccc1)C(O)C(=O)c1nc2ccc([N+](=O)[O-])cc2[nH]c1=O (stereo not given) | 89.7% (inactive)

Row | Compound | growth
21 | O=C(CCCCCCSc1nc(-c2ccc(Cl)cc2)cc(-c2ccc(Cl)cc2)n1)NO | 32.6% (inactive)
22 | COc1cc(/C=C2\SC(=S)N(/C=C/c3nc4ccccc4[nH]c3=O)C2=O)cc(OC)c1OC | 81.2% (inactive)
23 | C=C(C)[C@@H]1CC[C@]2(CN)CC[C@]3(C)[C@H](CC[C@@H]4[C@@]5(C)CCC(N)[C@@](C)(CO)[C@@H]5CC[C@]43C)[C@@H]12 (stereo not given in full) | -86.6% (active)
24 | CC1(C)CC[C@]2(C(=O)O)CC[C@]3(C)C(=CC[C@@H]4[C@@]5(C)C[C@@H](Cc6cn([C@@H]7O[C@H](CO)[C@@H](O)[C@H](O)[C@H]7O)nn6)[C@H](O)C(C)(C)[C@@H]5CC[C@]43C)[C@@H]2C1 | 87% (inactive)
25 | CN1C(=O)CNC(=O)[C@H](NC(=O)c2nc3ccccc3cc2O)CSSC[C@H]1C(=O)NCCc1nc2ccccc2cc1O | 16% (inactive)
26 | COc1cc2c(-c3cc4c(cc3CNCCc3ccc5c(c3)OCO5)OCO4)cccc2c(OC)c1O | -8.75% (active)
27 | Nc1ncnc2[nH]c(=O)[nH]c12 | 97.8% (inactive)
28 | Nc1nc(N)c2c(n1)NC(c1ccc(C(F)(F)F)cc1)CC(c1ccc(Nc3nc(NCCO)nc(Nc4ccc(Cl)cc4)n3)cc1)=N2 (stereo not given) | -84.7% (active)
29 | O=C(/C=C/c1ccccc1)c1ccccc1O | 64.4% (inactive)
30 | CCOC(=O)/C=C1\S/C(=N\Nc2cc(=O)[nH]c3ccccc23)N(c2ccccc2)C1=O | 105% (inactive)
31 | COc1ccc(-c2nnc(SCc3ccc(O)c4ncccc34)n2-c2ccccc2)cc1 | 10.3% (inactive)
32 | Cc1ccc2c(n1)C(=O)C(Cl)=C(Nc1ccc(C(=O)OC(C)(C)C)cc1)C2=O | -50.3% [9.25 µM] (active)
33 | COC(=O)[C@H](Cc1ccccc1)NC(=O)[C@@H](OC)[C@@H]1Cc2cc3cc(OC4CC(OC5CC(O)C(O)C(C)O5)C(O)C(C)O4)c(C)c(O)c3c(O)c2C(=O)[C@H]1OC1CC(OC2CC(OC3CC(C)(O)C(O)C(C)O3)C(O)C(C)O2)C(O)C(C)O1 (stereo not given in full) | -36.7% (active)
34 | N/C(=N\C(N)=N\c1nc2ccccc2s1)c1cccc(F)c1 | 92.9% [5 µM] (inactive)
35 | Oc1[nH]c2ccc(Cl)cc2c1N=Nc1nc(N=Nc2c(O)[nH]c3ccc(Cl)cc23)nc(N2CCCCC2)n1 | 18.1% (inactive)
36 | NC[C@H](O)c1ccc(O)c(O)c1 | 111% (inactive)
37 | CNC(=O)c1cc(-n2ccc3cc(NC(=O)c4ccc(N5CCOCC5)c(C(F)(F)F)c4)ccc32)ccn1 | 71.6% (inactive)
38 | C=C1CC[C@@H]2[C@](C)(COC(C)=O)[C@H](OC(C)=O)CC[C@@]2(C)[C@@H]1C/C=C1/C(=O)OC[C@H]1OC(C)=O | 7.98% (active)
39 | OC1Cc2ccccc2C1 | 105% (inactive)
40 | O=C(N/N=C/c1ccc2c(c1)OCO2)c1cnn2c1NC(c1ccccc1)C2 (stereo not given) | 22.4% (inactive)
